# Laboratory results as given in publication PMC5540273 (PLoS ONE, 2017).
# Several values for one entry are separate records, joined by “and”; a condition that tells them apart may be missing. Equal values may be shown once. Read-outs that look alike come from different tables or passages of the source.
# Experiments:
# CAMK1B = settings: n = 1
# CAMK1D = settings: n = 1
# CAMK1G = settings: n = 1
# CAMK1 = settings: n = 1
# CAMK2A = settings: concentration: 1 μM, replicates: in singlicate; n = 1
# CAMK2B = settings: concentration: 1 μM, replicates: in singlicate; n = 1
# CAMK2D = settings: n = 1
# CAMK2G = settings: n = 1
# CAMK4 = settings: concentration: 1 μM, replicates: in singlicate; n = 1
# CAMKK1 = settings: concentration: 1 μM, replicates: in singlicate; n = 1
# CAMKK2 = settings: n = 1
# CASK = settings: n = 1
# CDC2L1 = test system: T1, CDC2L1; settings: n = 1
# T1 construct: gene CDK11B
# CDC2L2 = settings: n = 1
# CDC2L5 = test system: T2, CDC2L5; settings: concentration: 1 μM, replicates: in singlicate; n = 1
# T2 construct: gene CDK13
# CDK11 = test system: T3, CDK11; settings: n = 1
# T3 construct: gene CDK19
# CDK2 = settings: n = 1
# CDK3 = settings: n = 1
# CDK4-cyclinD1 = settings: concentration: 1 μM, replicates: in singlicate; n = 1
# CDK4-cyclinD3 = settings: n = 1
# [1] = concentration: 1 μM, replicates: in singlicate
# [2] = concentration: 1 μM,replicates: in singlicate, 1 µM
# 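Note: KINOMEscan kinase panel screen.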
smiles,measurement,setting,value
O=C(Nc1n[nH]c2nc(-c3nccs3)c(Br)cc12)C1CCCC1 [SB-742609],%Inh,CAMK1B; [1],20%
same,%Inh,CAMK1D; [1],1%
same,%Inh,CAMK1G; [1],8%
same,%Inh,CAMK1; [1],0%
same,%Inh,CAMK2A,0%
same,%Inh,CAMK2B,0%
same,%Inh,CAMK2D; [1],15%
same,%Inh,CAMK2G; [1],11%
same,%Inh,CAMK4,0%
same,%Inh,CAMKK1,8%
same,%Inh,CAMKK2; [1],0%
same,%Inh,CASK; [1],19%
same,%Inh,CDC2L1; [1],100%
same,%Inh,CDC2L2; [1],0%
same,%Inh,CDC2L5,0%
same,%Inh,CDK11; [1],0%
same,%Inh,CDK2; [1],86%
same,%Inh,CDK3; [1],60%
same,%Inh,CDK4-cyclinD1,41%
same,%Inh,CDK4-cyclinD3; [1],14%
Fc1cccc(COc2nnc(-c3ccc4c(c3)CCO4)o2)c1,%Inh,CAMK1B; [1],0%
same,%Inh,CAMK1D; [1],0%
same,%Inh,CAMK1G; [1],12%
same,%Inh,CAMK1; [1],18%
same,%Inh,CAMK2A,0%
same,%Inh,CAMK2B,6%
same,%Inh,CAMK2D; [1],0%
same,%Inh,CAMK2G; [1],7%
same,%Inh,CAMK4,0%
same,%Inh,CAMKK1,8%
same,%Inh,CAMKK2; [1],0%
same,%Inh,CASK; [1],10%
same,%Inh,CDC2L1; [1],1%
same,%Inh,CDC2L2; [1],0%
same,%Inh,CDC2L5,18%
same,%Inh,CDK11; [1],16%
same,%Inh,CDK2; [1],0%
same,%Inh,CDK3; [1],4%
same,%Inh,CDK4-cyclinD1,9%
same,%Inh,CDK4-cyclinD3; [1],0%
O=c1cc(N2CCOCC2)nc2n(Cc3cccc(Cl)c3Cl)ccn12 [GSK2286295],%Inh,CAMK1B; [1],8%
same,%Inh,CAMK1D; [1],18%
same,%Inh,CAMK1G; [1],0%
same,%Inh,CAMK1; [1],14%
same,%Inh,CAMK2A,0%
same,%Inh,CAMK2B,0%
same,%Inh,CAMK2D; [1],5%
same,%Inh,CAMK2G; [1],9%
same,%Inh,CAMK4,0%
same,%Inh,CAMKK1,14%
same,%Inh,CAMKK2; [1],16%
same,%Inh,CASK; [1],9%
same,%Inh,CDC2L1; [1],13%
same,%Inh,CDC2L2; [1],16%
same,%Inh,CDC2L5,0%
same,%Inh,CDK11; [1],23%
same,%Inh,CDK2; [1],0%
same,%Inh,CDK3; [1],0%
same,%Inh,CDK4-cyclinD1,0%
same,%Inh,CDK4-cyclinD3; [1],0%
C[C@@H]1CCCCN1c1cc(-c2ccc3c(N)n[nH]c3c2)nc(N)n1 [GSK2258759],%Inh,CAMK1B; [1],0%
same,%Inh,CAMK1D; [1],15%
same,%Inh,CAMK1G; [1],0%
same,%Inh,CAMK1; [1],9%
same,%Inh,CAMK2A,0%
same,%Inh,CAMK2B,0%
same,%Inh,CAMK2D; [1],1%
same,%Inh,CAMK2G; [1],28%
same,%Inh,CAMK4,0%
same,%Inh,CAMKK1,8%
same,%Inh,CAMKK2; [1],26%
same,%Inh,CASK; [1],11%
same,%Inh,CDC2L1; [1],0%
same,%Inh,CDC2L2; [1],18%
same,%Inh,CDC2L5,0%
same,%Inh,CDK11; [1],4%
same,%Inh,CDK2; [1],0%
same,%Inh,CDK3; [1],15%
same,%Inh,CDK4-cyclinD1,0%
same,%Inh,CDK4-cyclinD3; [1],7%
Cc1cccc(-c2nc(Nc3ccc4[nH]ncc4c3)c3ccccc3n2)n1 [GW857175],%Inh,CAMK1B; [1],0%
same,%Inh,CAMK1D; [1],0%
same,%Inh,CAMK1G; [1],0%
same,%Inh,CAMK1; [1],0%
same,%Inh,CAMK2A,15%
same,%Inh,CAMK2B,3%
same,%Inh,CAMK2D; [1],0%
same,%Inh,CAMK2G; [1],0%
same,%Inh,CAMK4,0%
same,%Inh,CAMKK1,0%
same,%Inh,CAMKK2; [1],0%
same,%Inh,CASK; [1],45%
same,%Inh,CDC2L1; [1],12%
same,%Inh,CDC2L2; [1],9%
same,%Inh,CDC2L5,20%
same,%Inh,CDK11; [1],0%
same,%Inh,CDK2; [1],0%
same,%Inh,CDK3; [1],0%
same,%Inh,CDK4-cyclinD1,23%
same,%Inh,CDK4-cyclinD3; [1],0%
Cc1cc(NCC(c2ccccc2)c2ccccc2)nc(NCc2ccc(C(F)(F)F)cc2)n1 [GW497681],%Inh,CAMK1B; [1],0%
same,%Inh,CAMK1D; [1],17%
same,%Inh,CAMK1G; [1],3%
same,%Inh,CAMK1; [1],12%
same,%Inh,CAMK2A,0%
same,%Inh,CAMK2B,0%
same,%Inh,CAMK2D; [1],13%
same,%Inh,CAMK2G; [1],25%
same,%Inh,CAMK4,0%
same,%Inh,CAMKK1,5%
same,%Inh,CAMKK2; [1],23%
same,%Inh,CASK; [1],0%
same,%Inh,CDC2L1; [1],0%
same,%Inh,CDC2L2; [1],5%
same,%Inh,CDC2L5,0%
same,%Inh,CDK11; [1],0%
same,%Inh,CDK2; [1],0%
same,%Inh,CDK3; [1],0%
same,%Inh,CDK4-cyclinD1,0%
same,%Inh,CDK4-cyclinD3; [1],0%
COC(=O)c1c(-c2ccccc2)c2cc(C(=O)O)ccc2c(=O)n1Cc1ccccc1,%Inh,CAMK1B; [1],0%
same,%Inh,CAMK1D; [1],1%
same,%Inh,CAMK1G; [1],6%
same,%Inh,CAMK1; [1],1%
same,%Inh,CAMK2A,0%
same,%Inh,CAMK2B,0%
same,%Inh,CAMK2D; [1],5%
same,%Inh,CAMK2G; [1],0%
same,%Inh,CAMK4,18%
same,%Inh,CAMKK1,0%
same,%Inh,CAMKK2; [1],0%
same,%Inh,CASK; [1],18%
same,%Inh,CDC2L1; [1],0%
same,%Inh,CDC2L2; [1],3%
same,%Inh,CDC2L5,40%
same,%Inh,CDK11; [1],0%
same,%Inh,CDK2; [1],0%
same,%Inh,CDK3; [1],0%
same,%Inh,CDK4-cyclinD1,0%
same,%Inh,CDK4-cyclinD3; [1],0%
Cc1cccc(-c2cc(Nc3ccncc3)c3ccccc3n2)n1 [GSK223675],%Inh,CAMK1B; [1],25%
same,%Inh,CAMK1D; [1],26%
same,%Inh,CAMK1G; [1],6%
same,%Inh,CAMK1; [1],17%
same,%Inh,CAMK2A,0%
same,%Inh,CAMK2B,0%
same,%Inh,CAMK2D; [1],20%
same,%Inh,CAMK2G; [1],26%
same,%Inh,CAMK4,0%
same,%Inh,CAMKK1,12%
same,%Inh,CAMKK2; [1],20%
same,%Inh,CASK; [1],0%
same,%Inh,CDC2L1; [1],0%
same,%Inh,CDC2L2; [1],19%
same,%Inh,CDC2L5,0%
same,%Inh,CDK11; [1],7%
same,%Inh,CDK2; [1],0%
same,%Inh,CDK3; [1],0%
same,%Inh,CDK4-cyclinD1,0%
same,%Inh,CDK4-cyclinD3; [1],9%
Cc1cccc(-c2nc(C)cc(Nc3ccncc3)n2)n1 [GSK257997],%Inh,CAMK1B; [1],12%
same,%Inh,CAMK1D; [1],14%
same,%Inh,CAMK1G; [1],99.4%
same,%Inh,CAMK1; [1],10%
same,%Inh,CAMK2A,0%
same,%Inh,CAMK2B,0%
same,%Inh,CAMK2D; [1],94.2%
same,%Inh,CAMK2G; [1],12%
same,%Inh,CAMK4,0%
same,%Inh,CAMKK1,0%
same,%Inh,CAMKK2; [1],12%
same,%Inh,CASK; [1],19%
same,%Inh,CDC2L1; [1],100%
same,%Inh,CDC2L2; [1],17%
same,%Inh,CDC2L5,0%
same,%Inh,CDK11; [1],12%
same,%Inh,CDK2; [1],0%
same,%Inh,CDK3; [1],0%
same,%Inh,CDK4-cyclinD1,0%
same,%Inh,CDK4-cyclinD3; [1],0%
Cc1ccc(-c2cc(-c3c[nH]nc3-c3ccccn3)ccn2)cc1 [GW684088],%Inh,CAMK1B; [1],55%
same,%Inh,CAMK1D; [1],13%
same,%Inh,CAMK1G; [1],14%
same,%Inh,CAMK1; [1],9%
same,%Inh,CAMK2A,2%
same,%Inh,CAMK2B,0%
same,%Inh,CAMK2D; [1],16%
same,%Inh,CAMK2G; [1],25%
same,%Inh,CAMK4,0%
same,%Inh,CAMKK1,30%
same,%Inh,CAMKK2; [1],26%
same,%Inh,CASK; [1],0%
same,%Inh,CDC2L1; [1],0%
same,%Inh,CDC2L2; [1],17%
same,%Inh,CDC2L5,0%
same,%Inh,CDK11; [1],16%
same,%Inh,CDK2; [1],0%
same,%Inh,CDK3; [1],0%
same,%Inh,CDK4-cyclinD1,28%
same,%Inh,CDK4-cyclinD3; [1],0%
CSc1nn2c(=O)cc(N3CCOCC3)nc2n1Cc1cccc(C(F)(F)F)c1C [GSK2363608],%Inh,CAMK1B; [2],31% and 0%
same,%Inh,CAMK1D; [2],9% and 19%
same,%Inh,CAMK1G; [2],0% and 11%
same,%Inh,CAMK1; [2],1% and 13%
same,%Inh,CAMK2A,0%
same,%Inh,CAMK2B,0%
same,%Inh,CAMK2D; [2],2% and 19%
same,%Inh,CAMK2G; [2],0% and 15%
same,%Inh,CAMK4,0%
same,%Inh,CAMKK1,0%
same,%Inh,CAMKK2; [2],14% and 0%
same,%Inh,CASK; [2],19% and 16%
same,%Inh,CDC2L1; [2],3% and 0%
same,%Inh,CDC2L2; [2],25% and 0%
same,%Inh,CDC2L5,0%
same,%Inh,CDK11; [2],5% and 35%
same,%Inh,CDK2; [2],6% and 0%
same,%Inh,CDK3; [2],17% and 0%
same,%Inh,CDK4-cyclinD1,0%
same,%Inh,CDK4-cyclinD3; [2],6% and 0%
